Compounds without any hit were thinned out: in the full panel of roughly 83,000, 20% have a hit.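 The endpoint reported here, percent growth, reads 100 for growth as untreated, 0 for no net growth and -100 for all cells dead.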 Calls of active or inactive are those of the source. How the source made its calls: active means growth percent below 10; inactive means the rest.
Key:
Test in all cases: NCI-60 one-dose screen, 48 h (100 = growth as untreated, 0 = no growth, -100 = all killed)
Conditions in all cases: 10 µM unless noted
SK-MEL-2 melanoma = tested on: SK-MEL-2 melanoma
EKVX NSCLC = tested on: EKVX NSCLC
SN12C renal = tested on: SN12C renal
UO-31 renal = tested on: UO-31 renal
TK-10 renal = tested on: TK-10 renal
ACHN renal = tested on: ACHN renal
CAKI-1 renal = tested on: CAKI-1 renal
A498 renal = tested on: A498 renal
CCRF-CEM leukemia = tested on: CCRF-CEM leukemia
MOLT-4 leukemia = tested on: MOLT-4 leukemia
SR leukemia = tested on: SR leukemia
RPMI-8226 leukemia = tested on: RPMI-8226 leukemia
OVCAR-8 ovarian = tested on: OVCAR-8 ovarian
OVCAR-5 ovarian = tested on: OVCAR-5 ovarian
OVCAR-4 ovarian = tested on: OVCAR-4 ovarian
SK-OV-3 ovarian = tested on: SK-OV-3 ovarian
IGROV1 ovarian = tested on: IGROV1 ovarian
OVCAR-3 ovarian = tested on: OVCAR-3 ovarian
HS 578T breast = tested on: HS 578T breast
NCI/ADR-RES ovarian = tested on: NCI/ADR-RES ovarian

Measured: growth

CN1CCN(CC#CCn2c3c(c4ccccc42)C[C@]2(C)[C@H]4CC[C@@H]5[C@H]6[C@H]7OC(=O)[C@@]6(CCC7(C)C)CC[C@@]5(C)[C@]4(C)CC[C@H]2C3(C)C)CC1
active: CCRF-CEM leukemia -0.753% | SR leukemia 0.535%
inactive: SK-MEL-2 melanoma 118% | EKVX NSCLC 99.2% | SN12C renal 52.8% | UO-31 renal 67.2% | TK-10 renal 161% | ACHN renal 91.3% | CAKI-1 renal 52.4% | A498 renal 71.6% | MOLT-4 leukemia 41.6% | RPMI-8226 leukemia 59.2% | OVCAR-8 ovarian 60.3% | OVCAR-5 ovarian 112% | OVCAR-4 ovarian 74.1% | SK-OV-3 ovarian 106% | IGROV1 ovarian 90.9% | OVCAR-3 ovarian 80.2% | HS 578T breast 101% | NCI/ADR-RES ovarian 77%

Fc1ccc(Nc2nnc(-c3ccc(Cl)cc3)o2)cc1
inactive: SK-MEL-2 melanoma 106% | EKVX NSCLC 92.1% | SN12C renal 103% | UO-31 renal 85.4% | TK-10 renal 137% | ACHN renal 107% | CAKI-1 renal 92.8% | A498 renal 92.8% | CCRF-CEM leukemia 58.4% | MOLT-4 leukemia 88.4% | SR leukemia 90.8% | RPMI-8226 leukemia 99.8% | OVCAR-8 ovarian 86.7% | OVCAR-5 ovarian 98.3% | OVCAR-4 ovarian 94.7% | SK-OV-3 ovarian 77.4% | IGROV1 ovarian 90.2% | OVCAR-3 ovarian 110% | HS 578T breast 107% | NCI/ADR-RES ovarian 99%

COc1cc(-c2cc3ncccc3c3nc(N)c4cccnc4c23)cc(OC)c1OC
inactive: SK-MEL-2 melanoma 30.7% | EKVX NSCLC 27.1% | SN12C renal 26.7% | UO-31 renal 51.1% | TK-10 renal 16.3% | ACHN renal 22.6% | CAKI-1 renal 31.1% | CCRF-CEM leukemia 32.5% | MOLT-4 leukemia 20.7% | SR leukemia 28.3% | RPMI-8226 leukemia 23.2% | OVCAR-8 ovarian 26.9% | OVCAR-5 ovarian 35.7% | OVCAR-4 ovarian 54.3% | SK-OV-3 ovarian 20.5% | IGROV1 ovarian 41% | OVCAR-3 ovarian 15.1% | HS 578T breast 16.8% | NCI/ADR-RES ovarian 10.5%
active: A498 renal -17.6%

C=C(C)[C@@H]1CC[C@]2(C)CC[C@]3(C)[C@H](CC[C@@H]4[C@@]5(C)CCCNC(C)(C)[C@@H]5CC[C@]43C)[C@@H]12
active: SR leukemia 1.2%
inactive: SK-MEL-2 melanoma 119% | EKVX NSCLC 103% | SN12C renal 82.1% | UO-31 renal 88.2% | TK-10 renal 142% | ACHN renal 95.5% | CAKI-1 renal 75.3% | A498 renal 79.7% | CCRF-CEM leukemia 52% | MOLT-4 leukemia 46.6% | RPMI-8226 leukemia 30.1% | OVCAR-8 ovarian 84.1% | OVCAR-5 ovarian 107% | OVCAR-4 ovarian 94.5% | SK-OV-3 ovarian 113% | IGROV1 ovarian 94% | OVCAR-3 ovarian 76.2% | HS 578T breast 101% | NCI/ADR-RES ovarian 97.3%

COc1cc2ncnc(Nc3ccc(OCc4cccc(F)c4)c(Cl)c3)c2cc1NC(=O)C1CCCC1
inactive: SK-MEL-2 melanoma 86.2% | EKVX NSCLC 37.6% | SN12C renal 85.2% | UO-31 renal 30.5% | TK-10 renal 18.4% | ACHN renal 47.6% | CAKI-1 renal 55.9% | A498 renal 20.8% | CCRF-CEM leukemia 92.6% | MOLT-4 leukemia 84% | SR leukemia 91% | RPMI-8226 leukemia 89.9% | OVCAR-8 ovarian 76.9% | OVCAR-5 ovarian 88.9% | OVCAR-4 ovarian 100% | SK-OV-3 ovarian 13% | IGROV1 ovarian 52.2% | OVCAR-3 ovarian 77.9% | HS 578T breast 91.8% | NCI/ADR-RES ovarian 71.6%

C=C(C)[C@@H]1CC[C@]2(C=O)CC[C@]3(C)[C@H](CC[C@@H]4[C@@]5(C)C/C(=C/c6cccnc6)C(=O)C(C)(C)[C@@H]5CC[C@]43C)[C@@H]12
inactive: SK-MEL-2 melanoma 88.5% | EKVX NSCLC 88.5% | SN12C renal 77.1% | TK-10 renal 134% | ACHN renal 61.6% | CAKI-1 renal 50.1% | A498 renal 98.3% | CCRF-CEM leukemia 27.7% | MOLT-4 leukemia 49.9% | SR leukemia 40.6% | RPMI-8226 leukemia 35.5% | OVCAR-8 ovarian 63.5% | OVCAR-5 ovarian 128% | OVCAR-4 ovarian 64.6% | SK-OV-3 ovarian 117% | OVCAR-3 ovarian 74.3% | HS 578T breast 87.4% | NCI/ADR-RES ovarian 78.5%
active: UO-31 renal -33.9% | IGROV1 ovarian -31.2%

COc1ccc(O)c(-c2cc(-c3ccc(Cl)cc3)c(C#N)c(=O)[nH]2)c1
inactive: SK-MEL-2 melanoma 37.9% | EKVX NSCLC 105% | SN12C renal 77% | UO-31 renal 55% | TK-10 renal 87.3% | ACHN renal 78.1% | CAKI-1 renal 73.3% | A498 renal 79.6% | CCRF-CEM leukemia 37.2% | MOLT-4 leukemia 57.8% | SR leukemia 33.5% | RPMI-8226 leukemia 62.3% | OVCAR-8 ovarian 68.3% | OVCAR-5 ovarian 106% | OVCAR-4 ovarian 74.4% | SK-OV-3 ovarian 82.8% | IGROV1 ovarian 78.5% | OVCAR-3 ovarian 73.4% | HS 578T breast 58.7% | NCI/ADR-RES ovarian 62.5%

Brc1ccc(Cn2nnnc2-c2ccn(-c3ccccc3)n2)cc1
inactive: SK-MEL-2 melanoma 63.5% | EKVX NSCLC 69.8% | SN12C renal 68.5% | UO-31 renal 69.2% | TK-10 renal 77.6% | ACHN renal 70.7% | CAKI-1 renal 58.2% | A498 renal 52.5% | CCRF-CEM leukemia 56.7% | MOLT-4 leukemia 52.4% | SR leukemia 56.4% | RPMI-8226 leukemia 59.2% | OVCAR-8 ovarian 110% | OVCAR-5 ovarian 32% | OVCAR-4 ovarian 72.7% | SK-OV-3 ovarian 82.1% | IGROV1 ovarian 77.8% | OVCAR-3 ovarian 86.8% | HS 578T breast 77.7% | NCI/ADR-RES ovarian 27.5%

N#CC1=C(N)Oc2ccc3ccccc3c2C1c1ccccc1Cl (stereo not given)
active: NCI/ADR-RES ovarian 9.51%
inactive: SK-MEL-2 melanoma 45.9% | EKVX NSCLC 42.5% | SN12C renal 50% | UO-31 renal 48.9% | TK-10 renal 118% | ACHN renal 49.9% | CAKI-1 renal 34.5% | A498 renal 40.1% | CCRF-CEM leukemia 26.1% | MOLT-4 leukemia 26.7% | SR leukemia 26.1% | RPMI-8226 leukemia 32.9% | OVCAR-8 ovarian 61.8% | OVCAR-5 ovarian 77.2% | OVCAR-4 ovarian 78.9% | SK-OV-3 ovarian 55.9% | IGROV1 ovarian 34.1% | OVCAR-3 ovarian 31.2% | HS 578T breast 40.4%

CCCCN1CCCCn2c1nc1c2c(=O)n(C)c(=O)n1C
inactive: SK-MEL-2 melanoma 91.9% | EKVX NSCLC 105% | SN12C renal 102% | UO-31 renal 93.1% | TK-10 renal 103% | ACHN renal 107% | CAKI-1 renal 95.5% | A498 renal 96.3% | CCRF-CEM leukemia 113% | MOLT-4 leukemia 96.6% | SR leukemia 87.6% | RPMI-8226 leukemia 103% | OVCAR-8 ovarian 95.5% | OVCAR-5 ovarian 117% | OVCAR-4 ovarian 107% | SK-OV-3 ovarian 110% | IGROV1 ovarian 106% | OVCAR-3 ovarian 102% | HS 578T breast 100% | NCI/ADR-RES ovarian 99.9%

COc1cc(OC)c2c(c1)c1nc3cc(C)c(C)cc3nc1n2CCN(C)C
inactive: SK-MEL-2 melanoma 103% | EKVX NSCLC 89.2% | SN12C renal 82.1% | UO-31 renal 74.1% | TK-10 renal 182% | ACHN renal 84.3% | CAKI-1 renal 69.7% | A498 renal 105% | CCRF-CEM leukemia 79.6% | MOLT-4 leukemia 73.2% | SR leukemia 49.4% | RPMI-8226 leukemia 65.2% | OVCAR-8 ovarian 79.3% | OVCAR-5 ovarian 105% | OVCAR-4 ovarian 87.8% | SK-OV-3 ovarian 93.7% | IGROV1 ovarian 87.2% | OVCAR-3 ovarian 109% | HS 578T breast 91.9% | NCI/ADR-RES ovarian 82%

Cn1c(=O)c2c(ncn2CCC(=O)Nc2ccc(F)cc2)n(C)c1=O
inactive: SK-MEL-2 melanoma 104% | EKVX NSCLC 101% | SN12C renal 105% | UO-31 renal 90% | TK-10 renal 95% | ACHN renal 110% | CAKI-1 renal 92.9% | A498 renal 103% | CCRF-CEM leukemia 97.5% | MOLT-4 leukemia 101% | SR leukemia 105% | RPMI-8226 leukemia 97.2% | OVCAR-8 ovarian 108% | OVCAR-5 ovarian 103% | OVCAR-4 ovarian 111% | SK-OV-3 ovarian 85% | IGROV1 ovarian 112% | OVCAR-3 ovarian 107% | HS 578T breast 103% | NCI/ADR-RES ovarian 106%

COc1ccc(-c2cc(-c3cccs3)n(N=O)c(=O)c2C#N)cc1
inactive: SK-MEL-2 melanoma 105% | EKVX NSCLC 115% | SN12C renal 95.8% | UO-31 renal 89.4% | TK-10 renal 114% | ACHN renal 109% | CAKI-1 renal 102% | A498 renal 87.7% | CCRF-CEM leukemia 58.1% | MOLT-4 leukemia 107% | SR leukemia 114% | RPMI-8226 leukemia 88.4% | OVCAR-8 ovarian 97.4% | OVCAR-5 ovarian 94.4% | OVCAR-4 ovarian 100% | SK-OV-3 ovarian 105% | IGROV1 ovarian 100% | OVCAR-3 ovarian 123% | HS 578T breast 101% | NCI/ADR-RES ovarian 102%

COc1cnc2c(c1)C(=O)c1c-2n(CCCNC2=NCCS2)c(=O)c2cc([N+](=O)[O-])ccc12
inactive: SK-MEL-2 melanoma 73.1% | EKVX NSCLC 11.3% | SN12C renal 13.5% | CAKI-1 renal 13.3% | OVCAR-5 ovarian 28.9% | HS 578T breast 69.9%
active: UO-31 renal -71% | TK-10 renal -89.2% | ACHN renal -77.8% | A498 renal -36% | CCRF-CEM leukemia -10.9% | MOLT-4 leukemia -11.3% | SR leukemia -9.1% | RPMI-8226 leukemia -32.1% | OVCAR-8 ovarian -6.2% | OVCAR-4 ovarian -71.9% | SK-OV-3 ovarian 9.4% | IGROV1 ovarian -0.756% | OVCAR-3 ovarian -71.1% | NCI/ADR-RES ovarian -8.56%

CC1(C)C(=O)/C(=C\c2ccco2)C[C@]2(C)[C@H]3CC[C@@H]4[C@@H](C(=O)/C=C/c5ccco5)CC[C@@]4(C)[C@]3(C)CC[C@@H]12
inactive: EKVX NSCLC 105% | SN12C renal 87.2% | UO-31 renal 58.9% | TK-10 renal 107% | ACHN renal 19.3% | CAKI-1 renal 53.9% | A498 renal 91.3% | CCRF-CEM leukemia 50.6% | MOLT-4 leukemia 68.3% | SR leukemia 71% | RPMI-8226 leukemia 75.5% | OVCAR-8 ovarian 80.5% | OVCAR-5 ovarian 115% | OVCAR-4 ovarian 83.6% | SK-OV-3 ovarian 109% | IGROV1 ovarian 96.2% | OVCAR-3 ovarian 95.2% | HS 578T breast 77.8% | NCI/ADR-RES ovarian 95.1%
active: SK-MEL-2 melanoma -0.219%
